This is an account of results in PubChem BioAssay AID624167 (Sanford-Burnham Center for Chemical Genomics, 2012).

A short description of this test: Peg3 promoter luciferase inhibitors, potency, dose response, cell-based, HeLa, CREF/GAPDH counter-screen panel (AID 624167). The following applies: CREF/GAPDH counter-screens; run 1, dose range 1, at 100 µM (top of the series). Background: The purpose of a counterscreen is to sort out artefacts and off-target activity.
As for `C=Cc1cc(OC)c2c(c1)c(=O)oc1c2cc(OC)c2c(O)ccc(C3OC(C)C(O)C(C)(O)C3O)c21` (stereo not drawn), the inhibition (usually the relative decrease from the control value, in per cent) is -12.4%.
For the compound `O=C(CSC1c2ccccc2-c2ccccc21)N/N=C/c1ccccc1O`, the inhibition stood at 60.3%.
Consider `COc1cc2nc(CN3CC=C(c4ccccc4)CC3)[nH]c(=O)c2cc1OC`, for which the inhibition came to 56.3%.
As for `CCC(c1nnnn1-c1ccc2c(c1)OCCO2)N1CCC(n2c(=O)[nH]c3ccccc32)CC1` (stereo not drawn), the figure is 92.4%; as for `COC(COC(N)=O)C1=C(N2CC2)C(=O)C(C)=C(N2CC2)C1=O` (stereo not drawn), 84.3%.
As for `CC(=O)OC1CC[C@]2(C#N)[C@H]3CC[C@]4(C)[C@H](C5C=CC(=O)O5)CCC4(O)C3CCC2(O)C1` (stereo partly drawn), the figure is 77.9%.
For `CC1=CC2/C=C(\C)CCC(O)C(O)/C=C/C(=O)C23C(=O)NC(CC(C)C)C3C1C` (stereo not drawn) the value was 99.8%.
`CC(=O)OC1(C)CC(C)C(=O)C(C(O)CC2CC(=O)NC(=O)C2)C1` (stereo not drawn): the inhibition is 89.5%.
